# Inconclusive results are not listed. Unmarked numbers belong to inactive results. Active and inactive are the calls of the source. Calls come from the whole dose curve; as a rule, active = well fitted inhibition curve with a large enough effect; inconclusive = small, poorly fitted or top-dose-only effect; inactive = flat fitted curve, though single readings scatter.
# Molecular target: Voltage-gated inwardly rectifying potassium channel KCNH2 (Homo sapiens) (UniProt Q12809)
# Experiment: qHTS Assay for Small Molecule Inhibitors of the Human hERG Channel Activity (AID 588834);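 note: lower thallium flux fluorescence means stronger hERG block; nearly all actives have a fitted effect of over 50% in size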; for activity change, negative = inhibition: top concentration of the series differs between compounds
# Details: U2OS BacMam hERG, FluxOR thallium flux fluorescence; series mostly up to 46.1 µM; activity change, negative = inhibition: at the top concentration
# How it was run: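 hERG-BacMam U2OS, 2000 cells/well; 0.7X FluxOR loading 1 hr RT dark; cpd ~10 min 37 °C; stim buffer; FDSS fluorescence 2 min @ 1 s; AC50 Hill fit.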
# % is set by controls: 0 for no effect and ±100 for the full control effect; potency is the fitted concentration of half-maximal effect.
# Chain of Voltage-gated inwardly rectifying potassium channel KCNH2 (Homo sapiens) (Q12809 whole entry, looked up): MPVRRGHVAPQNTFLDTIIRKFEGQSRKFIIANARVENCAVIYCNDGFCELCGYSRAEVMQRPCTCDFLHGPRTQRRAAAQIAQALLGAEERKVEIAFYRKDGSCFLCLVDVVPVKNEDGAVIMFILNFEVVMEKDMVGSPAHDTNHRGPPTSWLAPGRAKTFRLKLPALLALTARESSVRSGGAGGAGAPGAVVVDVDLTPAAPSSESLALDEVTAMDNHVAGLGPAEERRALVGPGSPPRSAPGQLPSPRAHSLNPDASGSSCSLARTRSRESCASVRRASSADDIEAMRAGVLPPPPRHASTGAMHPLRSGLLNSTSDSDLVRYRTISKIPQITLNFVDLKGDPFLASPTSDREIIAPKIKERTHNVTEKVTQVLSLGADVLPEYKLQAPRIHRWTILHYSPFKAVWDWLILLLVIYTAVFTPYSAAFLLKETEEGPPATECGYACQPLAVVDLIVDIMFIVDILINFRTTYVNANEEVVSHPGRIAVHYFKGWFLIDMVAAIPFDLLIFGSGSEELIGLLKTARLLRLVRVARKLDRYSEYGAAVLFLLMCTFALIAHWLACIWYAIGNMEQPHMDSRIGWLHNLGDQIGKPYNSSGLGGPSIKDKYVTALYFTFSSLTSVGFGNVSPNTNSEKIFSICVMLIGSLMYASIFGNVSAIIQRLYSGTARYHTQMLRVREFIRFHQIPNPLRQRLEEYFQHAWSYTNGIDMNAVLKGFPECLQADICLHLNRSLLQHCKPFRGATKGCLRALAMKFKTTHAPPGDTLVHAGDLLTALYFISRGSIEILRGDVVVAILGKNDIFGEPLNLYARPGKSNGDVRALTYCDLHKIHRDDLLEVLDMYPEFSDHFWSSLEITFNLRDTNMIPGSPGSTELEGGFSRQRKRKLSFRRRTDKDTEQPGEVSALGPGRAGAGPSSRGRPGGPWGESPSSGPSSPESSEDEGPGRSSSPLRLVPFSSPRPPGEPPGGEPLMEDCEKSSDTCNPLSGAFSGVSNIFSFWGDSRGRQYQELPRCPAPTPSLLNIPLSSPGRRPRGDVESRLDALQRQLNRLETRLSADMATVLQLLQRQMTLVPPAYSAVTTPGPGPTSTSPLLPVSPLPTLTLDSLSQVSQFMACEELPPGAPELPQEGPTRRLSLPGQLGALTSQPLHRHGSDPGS
Compound,"activity change, negative = inhibition",Potency
O=C1/C(=C\c2cccs2)CCC/C1=C\c1cccs1,-17.2%,
CC(C)C[C@@H](NC(=O)[C@@H](O)[C@H](N)Cc1ccccc1)C(=O)O,7.66%,
C[C@@H]1C[C@H]2[C@@H]3CCC4=CC(=O)C=C[C@]4(C)[C@@]3(F)[C@@H](O)C[C@]2(C)[C@@]1(O)C(=O)COC(=O)c1cccc(S(=O)(=O)O)c1,16.2%,
CN[C@@H]1[C@@H](O[C@H]2O[C@H](CO)[C@@H](N)[C@H](O)[C@H]2O)O[C@H]2C[C@@H](N)[C@@H](O[C@H]3[C@H](O)[C@@H](O)[C@H](N)C[C@@H]3N)O[C@@H]2[C@@H]1O,2.33% [at 20.6 µM],
CC(=O)OCC1=C(C(=O)O)N2C(=O)[C@@H](NC(=O)Cc3ccccc3)[C@H]2SC1,3.07%,
CCC(=O)OC(OP(=O)(CCCCc1ccccc1)CC(=O)N1C[C@H](C2CCCCC2)C[C@H]1C(=O)O)C(C)C (some centres undefined),-4.65%,
O=C1NC(=O)[C@H]2[C@@H]1[C@@H]1C=C[C@H]2C1,18.2%,
O=C[C@H](O)[C@@H](O)[C@@H](O)[C@H](O)CO,0.0908%,
COc1c(O[C@@H]2O[C@H](CO)[C@@H](O)[C@H](O)[C@H]2O)cc2c(c1OC)-c1ccc(SC)c(=O)cc1[C@@H](NC(C)=O)CC2,5.55% [at 20.6 µM],
COc1ccc([C@@H]2CC(=O)c3c(O)cc(O[C@@H]4O[C@H](CO[C@@H]5O[C@@H](C)[C@H](O)[C@@H](O)[C@H]5O)[C@@H](O)[C@H](O)[C@H]4O)cc3O2)cc1O,17.6% [at 20.6 µM],
CC[C@H]1NC(=O)[C@@H](NC(=O)c2ncccc2O)[C@@H](C)OC(=O)[C@H](c2ccccc2)NC(=O)[C@@H]2CC(=O)CCN2C(=O)[C@H](Cc2ccccc2)N(C)C(=O)[C@@H]2CCCN2C1=O,30.7%,
Nc1nc(NC2CC2)c2ncn([C@@H]3C=C[C@@H](CO)C3)c2n1,2.71%,
NC(=O)OCC(O)COc1ccc(Cl)cc1 (centres undefined),2.72% [at 20.6 µM],
C[C@@H]1C/C=C/C=C/C=C/C=C/[C@H](O[C@@H]2O[C@H](C)[C@@H](O)[C@H](N)[C@@H]2O)C[C@@H]2O[C@](O)(C[C@@H](O)C[C@H]3O[C@@H]3/C=C/C(=O)O1)C[C@H](O)[C@H]2C(=O)O,-11.6%,
COc1ccc2c(c1)N(C[C@H](C)CN(C)C)c1ccccc1S2,,8.91 µM (active)
CC(C)C[C@H](NC(=O)[C@@H](Cc1c[nH]c2ccccc12)NC(=O)[C@H](Cc1ccc(O)cc1)NC(=O)[C@H](CO)NC(=O)[C@H](Cc1c[nH]c2ccccc12)NC(=O)[C@H](Cc1cnc[nH]1)NC(=O)[C@@H]1CCC(=O)N1)C(=O)N[C@@H](CCCN=C(N)N)C(=O)N1CCC[C@@H]1C(=O)NCC(N)=O,-6.85%,
COc1cc2c(cc1OC)[C@@H](c1ccccc1)CN(C)CC2,-17.4%,
CC1(C)[C@H]2CC[C@]1(C)[C@H](O)C2,29%,
H-RKDVY-OH,2.74%,
CO/N=C(\C(=O)N[C@@H]1C(=O)N2C(C(=O)O)=C(CSc3nc(C)c(CC(=O)O)s3)CS[C@H]12)c1csc(N)n1,0.523%,

Compound,"activity change, negative = inhibition",Potency
C[N@+]12CCCC[C@@H]1CCC(=C(c1cccs1)c1cccs1)C2,,2.24 µM (active)
CC(C)CN(C[C@@H](OP(=O)(O)O)[C@H](Cc1ccccc1)NC(=O)O[C@H]1CCOC1)S(=O)(=O)c1ccc(N)cc1,22.9%,
C[C@@H](O)[C@H]1C(=O)N2C(C(=O)[O-])=C(SC3Cn4cnc[n+]4C3)[C@H](C)[C@H]12 (some centres undefined),7.8%,
CC(=O)[C@@]1(O)CC[C@H]2[C@@H]3C=C(Cl)C4=CC(=O)[C@@H]5C[C@@H]5[C@]4(C)[C@H]3CC[C@@]21C,3.34%,
NC(=O)c1ccc[n+]([C@@H]2O[C@H](COP(=O)([O-])OP(=O)(O)OC[C@H]3O[C@@H](n4cnc5c(N)ncnc54)[C@H](O)[C@@H]3O)[C@@H](O)[C@H]2O)c1,-2.86% [at 20.6 µM],
CNC(C)CCC=C(C)C (centres undefined),,1.58 µM (active)
CO/N=C(\C(=O)N[C@@H]1C(=O)N2C(C(=O)O)=CCS[C@H]12)c1csc(N)n1,9.15%,
CC(=O)Nc1c(I)c(C(=O)N[C@H]2C(O)O[C@H](CO)[C@@H](O)[C@@H]2O)c(I)c(N(C)C(C)=O)c1I (some centres undefined),2.01% [at 20.6 µM],
CC1(C)S[C@@H]2[C@H](N3C(=O)C(c4ccccc4)NC3(C)C)C(=O)N2[C@H]1C(=O)O (some centres undefined),-1.22%,
CC[C@@H](C(=O)[C@@H](C)[C@@H](O)[C@H](C)[C@@H]1O[C@@H]([C@@H](CC)C(=O)O)CC[C@@H]1C)[C@H]1O[C@]2(C=C[C@@H](O)[C@]3(CC[C@@](C)([C@H]4CC[C@](O)(CC)[C@H](C)O4)O3)O2)[C@H](C)C[C@@H]1C,22.7%,
CC1CCCC(C)N1NC(=O)c1ccc(Cl)c(S(N)(=O)=O)c1 (centres undefined),-3.38% [at 20.6 µM],
CCCCC[C@H](O)/C=C/[C@H]1[C@H](O)CC(=O)[C@@H]1CCCCCCC(=O)O,22.1% [at 20.6 µM],
Cc1c(O)c(=O)ccn1C,-4.57%,
CO[C@H]1O[C@@H]2O[C@@]3(C)CC[C@H]4[C@H](C)CC[C@@H]([C@H]1C)[C@@]24OO3,-0.525%,
C[S+](C)CCC(N)C(=O)O (centres undefined),-3.92%,
CC(=O)O[C@@H]1CC2CCC1(C)C2(C)C (some centres undefined),-6.52%,
C=C1[C@H](CO)[C@@H](O)C[C@@H]1n1cnc2c(=O)[nH]c(N)nc21,-0.589%,
CN(C)CCC(O)(c1ccccc1)c1ccccc1Cl (centres undefined),,3.16 µM (active)
NS(=O)(=O)c1cc2c(cc1Cl)NC(Cc1ccccc1)NS2(=O)=O (centres undefined),0.179%,
